Data: PubChem BioAssay (NCI)
Compounds without any hit were thinned out: in the full panel of roughly 79,000, 15% have a hit. Active and inactive are the calls of the source. No stated cut-off is given here; in the data, active means growth inhibition above about 70%; inactive means the rest.

Test: NCI Yeast Anticancer Drug Screen. Data for the bub3 strain (AID 167)
Conditions: S. cerevisiae bub3 mutant strain, at 100.0 µM, active compounds read high
Outline: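 Readout: yeast growth inhibition, expressed relative to vehicle-only wells. The test organism is a mutant strain from a panel with lesions in DNA repair or checkpoint genes.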
For `CCN(CC)CC[n+]1ccc2c(C)c3[nH]c4ccc(O)cc4c3c(C)c2c1`, the growth inhibition was 2% (inactive). With `O=[n+]1c2ccc(Cl)cc2n([O-])c2ccc(Cl)cc21` the growth inhibition was 14% (inactive). In the case of `CCOP(=O)(OCC)C(Cc1ccccc1)N=C(c1ccccc1)c1ccccc1` (centres undefined), the growth inhibition is reported as 98% (active). In the case of `CC[C@@]1(O)C(=O)OCc2c1cc1n(c2=O)Cc2cc3c(N)cccc3nc2-1`, the growth inhibition is reported as -30% (inactive). For `COC1C=COC2(C)Oc3c(C)c(O)c4c(c3C2=O)/C(=N/C2CCC(O)OC2C)C=C(NC(=O)/C(C)=C\C(=O)C2CC2C(O)C(C)C(O)C(C)C(OC(C)=O)C1C)C4=O` (centres undefined), the growth inhibition was 91% (active). With `COc1cc2c(c(OC)c1OC)-c1c(cc3c(c1OC)OCO3)CC(C)C(C)(O)C2OC(=O)c1ccccc1` (centres undefined) the growth inhibition was 36% (inactive). With `O=c1ssc2ncccc12` the growth inhibition was 98% (active). With `O=C1C2C(C(=O)N1c1ccc(OCc3ccccc3)cc1)C1c3ccccc3C2C2CCCCN21` (centres undefined) the growth inhibition was 88% (active). In the case of `COc1ccc(-c2cn(-c3ccc(I)cc3)c3ncnc(N)c23)cc1`, the growth inhibition is reported as 0% (inactive). With `CCOC(=O)C(NC(=O)c1ccccc1)(N1CCN(c2cc3c(cc2F)c(=O)c(C(=O)O)cn3C2CC2)CC1)C(F)(F)F` (centres undefined) the growth inhibition was 3% (inactive). For `C/C(=N\O)C1CC2C=C(C#N)C1N(Cc1ccccc1)C2` (centres undefined), the growth inhibition was -5% (inactive). In the case of `CC/C(=C(\c1ccccc1)c1ccc(OCCN(C)C)cc1)c1ccccc1`, the growth inhibition is reported as 98% (active). With `COc1ccccc1N=NC(C(=O)c1ccccc1)C(=O)c1ccccc1` the growth inhibition was 97% (active). With `CC(O)C(O)C(O)C(/C=N\Nc1ccccc1)=N/Nc1ccccc1` (centres undefined) the growth inhibition was 30% (inactive). With `COc1ccc(/C=C2\SC(=S)N(/C=C/c3nc4ccccc4[nH]c3=O)C2=O)cc1OC` the growth inhibition was 85% (active). In the case of `N#CN=Nc1cc(Cl)c(N=NC#N)cc1Cl`, the growth inhibition is reported as 88% (active). With `Cc1ccc(S(=O)(=O)Oc2cc(Cl)c(Cl)cc2Cl)cc1` the growth inhibition was -4% (inactive). With `c1ccc2c(c1)Oc1cccc3cccc-2c13` the growth inhibition was 36% (inactive). With `O=C(c1ccc(Cl)cc1Cl)C(Cl)Cl` the growth inhibition was 97% (active). For `CC(C)C1=CCC2C(=C1)CCC1C(C)(C(=O)O)CCCC21C` (centres undefined) (tested in a mixture with another compound), the growth inhibition was 95% (active). In the case of `COc1cc(/C=C2\CCc3ccccc3C2=O)cc(OC)c1OC`, the growth inhibition is reported as 85% (active). In the case of `CC(=O)[O][Bi]([c]1ccccc1)[c]1ccccc1`, the growth inhibition is reported as 94% (active). For `S=C(N/N=C/c1ccccn1)Nc1ccc(Cl)cc1`, the growth inhibition was 49% (inactive). In the case of `COc1cc(CC2CC(c3ccc4c(c3)OCO4)OC2=O)cc(OC)c1OC` (centres undefined), the growth inhibition is reported as 82% (active). In the case of `CNC1C(OC2C(OC3C(O)C(O)C(N=C(N)N)C(O)C3N=C(N)N)OC(C)C2(O)CO)OC(CO)C(O)C1O` (centres undefined), the growth inhibition is reported as -9% (inactive). In the case of `NNC(=O)CCc1ccc2ccc3ccccc3c2c1`, the growth inhibition is reported as 58% (inactive). For `Oc1ccc2ccccc2c1C(c1ccc(Cl)cc1)c1c(O)ccc2ccccc12`, the growth inhibition was 87% (active). With `CCCCN(CCCC)CCSc1ccc(Cl)cc1` the growth inhibition was 92% (active). In the case of `CCC(C)COC(=O)c1ccc(N=Cc2ccc(C=Nc3ccc(C(=O)OCC(C)CC)cc3)cc2)cc1` (centres undefined), the growth inhibition is reported as 10% (inactive). For `CC1(C)C(=O)OC(n2cc(F)c(=O)[nH]c2=O)C1=O` (centres undefined), the growth inhibition was 39% (inactive). For `O=[N+]([O-])CC(SCc1ccccc1)c1ccc2c(c1)OCO2` (centres undefined), the growth inhibition was 97% (active). With `COc1cc2c(cc1[N+](=O)[O-])C(=O)C(Br)(Br)CCC2` the growth inhibition was 92% (active). With `OCC1OC(OCC(O)C(O)C(O)C(/C=N/Nc2ccccc2)=N/Nc2ccccc2)C(O)C(O)C1O` (centres undefined) the growth inhibition was 47% (inactive). With `COc1ccc(N=C2C(=O)Nc3ccc(Br)cc32)cc1` the growth inhibition was 50% (inactive). For `Cn1c(=O)c2ccccc2c2ccccc21`, the growth inhibition was 51% (inactive). With `CC[n+]1ccc2c(C)c3[nH]c4ccc(O)cc4c3c(C)c2c1` the growth inhibition was 15% (inactive). For `CC(=O)ON1C(=O)c2cccc3cccc(c23)C1=O`, the growth inhibition was 95% (active). For `COc1ccc2ccc3ccccc3c2c1C=O`, the growth inhibition was 76% (active). In the case of `OC1CCCc2c1cc1ccc3cccc4ccc2c1c34` (centres undefined), the growth inhibition is reported as 89% (active).
